FGF22 binding = binders of human FGF22 protein, primary screen, FGF22 synaptogenesis inhibitor project, biophysical, thermal shift, single point. Fibroblast growth factor 22 (Homo sapiens), Q9HCT0. recombinant FGF22 thermal shift, SYPRO orange fluorescence; percent of sucrose octasulfate shift, DMSO zero. activity (Tm shift, normalised), % at 9.99 µM. 340,000 compounds, 1.5% hits;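 active means mean Tm shift, scaled 0 neutral to 100 positive control, at about 1.3% or above, every replicate too, limit read from the data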
CASP6 VEID inh = human caspase-6 inhibitors, primary screen, biochemical, VEID-R110 fluorescence, single point, set 2 | 350,000 compounds, 0.53% hits | AID 686996, 2013 | P55212 | purified caspase-6, Z-VEID-R110 cleavage fluorescence | inhibition, % at 12.5 µM;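 active means mean inhibition across replicates at least about 35%, with every replicate also reaching that limit, limit read from the data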;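 further: 0% = median of neutral control wells and 100% = no fluorescence left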
SIRT5 block = SIRT5 desuccinylase inhibitors, primary screen, biochemical, fluorescence imaging, single point, set 5; inhibition, % at 15 µM; AID 652115, 2013; 330,000 compounds, 1.1% hits; Purified SirT5, succinyl-peptide AMC, trypsin-coupled fluorescence; in the data active means inhibition above about 15%
GSIS activator = GLuc luminescence reporter in INS-1E cells, primary screen for activators of glucose-dependent secretion of insulin; INS-1E GLuc reporter insulin secretion, 2-3 h; activation, % at 16.6 µM; 370,000 compounds, 0.61% hits;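 active means lowest replicate activation of at least 40%, so every replicate reaches that level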;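 further: 0% = median of neutral control wells and 100% = median of IBMX positive control wells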
ERAP1 inh = human ERAP1 aminopeptidase inhibitors, primary screen, biochemical, single point, plate reader; Endoplasmic reticulum aminopeptidase 1 (Homo sapiens), Q9NZ08; recombinant ERAP1, Leu-AMC fluorescence, 60 min; inhibition, % at 10.7 µM; 340,000 compounds, 0.15% hits;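 active means mean replicate inhibition of at least 30%, or all replicates individually reaching that 30% level; inactive means mean below 30% and not every replicate reaching it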;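 further: 0% = neutral control wells and 100% = L-leucinethiol positive control wells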
* hit, by the source's call; ! = repeats disagree. Hits are enriched below; roughly 3.3% of the tested compounds scored in any of these assays.

Screening COc1ccc(S(=O)(=O)N[C@@H]2CC[C@@H](CCNC(=O)Cc3ccccn3)O[C@@H]2CO)cc1 returned GSIS activator -2.
`C[C@@H]1CN([C@H](C)CO)C(=O)c2cc(NC(=O)CCC(F)(F)F)ccc2O[C@@H]1CN(C)Cc1ccccc1` gave FGF22 binding 0, CASP6 VEID inh 0, SIRT5 block 3, GSIS activator 0 and ERAP1 inh -1.
Screening Cc1c(C(=O)OCC(=O)N2CC(=O)Nc3ccccc32)oc2ccc(Br)cc12 returned GSIS activator 73*.
Screening Nc1cc(-c2ccc(Br)cc2)[nH]n1 returned FGF22 binding 0, CASP6 VEID inh 0, SIRT5 block -5, GSIS activator 6 and ERAP1 inh 1.
Screening Cc1ccc(NC(=O)CSCC(=O)Nc2ccc(S(=O)(=O)N3CCOCC3)cc2)cc1 returned FGF22 binding 0, CASP6 VEID inh -1, SIRT5 block -3, GSIS activator 16 and ERAP1 inh 0.
For CCSc1ccc(-c2nn(-c3ccccc3)cc2/C=C(/C#N)C(=O)NCCCOC)cc1 the results were GSIS activator 64*.
For CC(C)NC(=O)N(C)C[C@@H]1Oc2ccc(NC(=O)CCCCCC(=O)Nc3ccccc3N)cc2C(=O)N([C@@H](C)CO)C[C@@H]1C the results were FGF22 binding 0, CASP6 VEID inh 2, GSIS activator 9 and ERAP1 inh -4.
Screening C[C@@H]1CN([C@H](C)CO)C(=O)CCCn2nncc2CO[C@@H]1CN(C)Cc1ccc(C(F)(F)F)cc1 returned FGF22 binding 0, CASP6 VEID inh -6, SIRT5 block 1, GSIS activator -2 and ERAP1 inh -5.
Screening COc1ccccc1NC(=O)Nc1ccc2c(c1)C(=O)N(C)C[C@H](OC)[C@H](C)CN[C@@H](C)CO2 returned FGF22 binding 0, CASP6 VEID inh 2, SIRT5 block 22*, GSIS activator 1 and ERAP1 inh 2.
For O=C(Nc1ccc(Cl)cn1)C1C(c2ccccc2)C1(Cl)Cl (stereo unspecified) the results were FGF22 binding 44*, CASP6 VEID inh 3, SIRT5 block 2, GSIS activator -28 and ERAP1 inh 0.
`COc1ccc(NC(=O)N(C)C[C@@H]2Oc3ccc(NS(=O)(=O)c4ccc(C)cc4)cc3CC(=O)N([C@H](C)CO)C[C@@H]2C)cc1` gave GSIS activator -7.
`CCN1C(=O)/C(=C\c2ccc(-c3ccc([N+](=O)[O-])cc3OC)o2)SC1=Nc1cccc(C(=O)O)c1` gave FGF22 binding 0, CASP6 VEID inh 26, SIRT5 block 9, GSIS activator -2 and ERAP1 inh 3.
Screening Cc1cc(OC(=O)c2c(C)cc(OC(=O)c3c(C)cc(O)cc3O)cc2O)cc(O)c1C(=O)O returned FGF22 binding 1.9*, CASP6 VEID inh 16, SIRT5 block 4 and ERAP1 inh 0.
Screening O=C(Cc1ccccn1)NCC[C@@H]1CC[C@@H](NC(=O)CN2CCOCC2)[C@H](CO)O1 returned FGF22 binding 0, CASP6 VEID inh -3, SIRT5 block 7, GSIS activator 5 and ERAP1 inh -4.

Source: PubChem
